This note sets out measurements from PubChem BioAssay (Tox21).

Records with an inconclusive call do not appear. Unmarked numbers belong to inactive results. Active and inactive are the calls of the source. Unless noted, calls follow the shape of the dose curve; as a rule, active = well fitted curve in the direction sought with a large enough effect in the repeat runs; inconclusive = weak or mixed curves; inactive = no such curve, though single readings can be large; an effect the other way counts as inactive or inconclusive.

A short description of test [1]: qHTS assay to identify small molecule antagonists of the estrogen related receptor (ERR) signaling pathway from Tox21 library - cell viability counter screen (AID 1224834). Also: nearly all actives have a fitted effect of over 30% in size. Also: potency is read from the fitted curve at half-maximal effect. The method in brief:
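Counter screen run in ERR cells (2,000 cells/well): cells pre-incubated 6 h, then treated with compounds for 17.5 h at 37 C. Fluorescence was read 30 min after CellTiter-Fluor addition.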
A general note: qHTS replaces the single test concentration by a dilution series.

The target of test [2] is Luciferin 4-monooxygenase (Photinus pyralis) (UniProt P08659). As to the kind of experiment: qHTS assay to identify small molecule inhibitors of firefly luciferase (AID 1224835). Also: nearly all actives have a fitted effect of over 25% in size. Also: potency is read from the fitted curve at half-maximal effect. As to activity change, negative = inhibition: series mostly up to about 120 µM. The method in brief:
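Quantitative HTS format; KM concentrations of both substrates. Purified P. pyralis FLuc activity quantified from luminescence images.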

Test [3] in a line: qHTS assay to identify small molecule agonists of the constitutive androstane receptor (CAR) signaling pathway - cell viability counter screen (AID 1224836). Also: nearly all actives have a fitted effect of over 45% in size. Also: potency is read from the fitted curve at half-maximal effect. As to viability change, negative = cytotoxic: series mostly up to about 92 µM. The method in brief:
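Cell viability multiplexed with the CAR agonist screen: CellTiter-Fluor fluorescence after 23 hr at 37 C. HepG2-CYP2B6-hCAR cells got compounds at 15 concentrations with PK11195 at 0.75 uM final.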

Test [4] is described as follows: qHTS assay to identify small molecule antagonists of the constitutive androstane receptor (CAR) signaling pathway - cell viability counter screen (AID 1224837). Also: series mostly up to about 92 µM; nearly all actives have a fitted effect of over 45% in size. In short, it runs like this:
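CITCO at 50 nM final was added alongside compounds (15 concentrations) to double-stable hCAR/CYP2B6-2.2kb HepG2 cells. Following 23 hr at 37 C, cell viability was quantified by CellTiter-Fluor fluorescence intensity.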

Test [5] has as its target Nuclear receptor subfamily 1 group I member 3 (Homo sapiens) (UniProt Q14994). The test is described as follows: qHTS assay to identify small molecule antagonists of the constitutive androstane receptor (CAR) signaling pathway (AID 1224838). Also: nearly all actives have a fitted effect of over 40% in size. In short, it runs like this: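 Inhibition of CITCO-driven (50 nM final) CYP2B6 reporter expression is measured in HepG2 cells stably carrying hCAR. Fifteen compound concentrations are applied for 24 h at 37 C, followed by luciferase luminescence.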

Test [6] shares this target. The test is described as follows: qHTS assay to identify small molecule agonists of the constitutive androstane receptor (CAR) signaling pathway (AID 1224839). Also: nearly all actives have a fitted effect of over 15% in size. Also: potency is read from the fitted curve at half-maximal effect. As to activation: series mostly up to about 92 µM. The method in brief:
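Luminescent ONE-Glo read-out after 24 hr, 37 C exposure of double-stable HepG2-CYP2B6-hCAR reporter cells to a 15-point compound series, in the presence of 0.75 uM PK11195 (final).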

Test [7] in a line: qHTS assay to identify small molecule antagonists of the estrogen related receptor signaling pathway with the pleiotropic PPARgamma coactivator (PGC) from Tox21 10K library - cell viability counter screen (AID 1224840; active = well fitted cell-killing curve with a large enough effect in the repeat runs, not every such curve was filed as active; also: nearly all actives have a fitted effect of over 40% in size). The method in brief: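 Readout: fluorescence intensity from CellTiter-Fluor after 30 min at 37 C/5% CO2. Preceded by 17.5 h treatment of PGC/ERR cells with DMSO-dissolved compounds, added 6 h post-seeding.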

The target of test [8] is Thyrotropin receptor (Homo sapiens) (UniProt P16473). As to the kind of experiment: qHTS assay to identify small molecule agonists of the thyroid stimulating hormone receptor (TSHR) signaling pathway (AID 1224843; calls by dose curve; also: nearly all actives have a fitted effect of over 45% in size). In short, it runs like this:
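Using 15 concentrations per compound in triplicate, cAMP production was monitored in TSHR-HEK293 cells after 30 min compound incubation at RT; HTRF reagents followed, with fluorescence intensity recorded after 1 h.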

Test [9] can be described thus: qHTS assay to identify small molecule agonists of the hypoxia (HIF-1) signaling pathway - cell viability counter screen (AID 1224844; calls by dose curve; also: nearly all actives have a fitted effect of over 50% in size). In short, it runs like this: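 In this counter screen, HRE-bla ME-180 cell viability after 17 hrs of compound exposure at 37C was read by CellTiter-Glo luminescence, multiplexed with the beta-lactamase reporter measurement.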
A short description of test [10]: qHTS assay to identify small molecule agonists of H2AX (AID 1224845; active = well fitted activation curve with a large enough effect in the signal ratio in the repeat runs, not every such curve was filed as active; the % refers to the signal ratio; also: potency is read from the fitted curve at half-maximal effect). In short, it runs like this: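 Wild-type CHO-K1 cells plated overnight, then exposed 3 hr at 37C to compounds at 15 concentrations (0.76% DMSO). Lysed, then HTRF anti-pH2AX(S139)-cryptate/anti-H2AX-d2 detection after 24 hr at room temperature; emissions 665 and 620 nm.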
Test [11] is described as follows: qHTS assay to identify small molecule agonists of the hypoxia (HIF-1) signaling pathway (AID 1224846; active = well fitted activation curve with a large enough effect in the signal ratio in the repeat runs, not every such curve was filed as active; the % refers to the signal ratio). In short, it runs like this: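 ME-180 HRE-bla reporter cells; compounds in DMSO, 17 h at 37C; read-out beta-lactamase via CCF4-AM FRET.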
Test [12] can be described thus: qHTS assay to identify small molecule antagonists of the estrogen related receptor signaling pathway with the pleiotropic PPARgamma coactivator (PGC) from Tox21 10K library (AID 1224841; call rule not given here; also: actives are mostly falling curves and most rising ones were filed inactive; nearly all actives have a fitted effect of over 50% in size; also: potency is read from the fitted curve at half-maximal effect; as to activity, negative = inhibition: series mostly up to about 92 µM). The method in brief: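 One-Glo luminescence, measured after half an hour at room temperature, quantified reporter output of PGC/ERR cells. These had been plated at 2,000 per well, incubated 6 h, dosed with compounds in DMSO, then kept 18 h at 37 C.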

The nature of test [13]: qHTS assay to identify small molecule agonists of the estrogen related receptor signaling pathway with the pleiotropic PPARgamma coactivator (PGC) from Tox21 10K library (AID 1224842). Also: nearly all actives have a fitted effect of over 15% in size. The method in brief: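 PGC/ERR reporter cells (NTP line) were seeded 2,000 per well, rested 6 h at 37 C/5% CO2, then pin-dosed with compounds in DMSO for 18 h at 37 C; luciferase read by One-Glo luminescence after 30 min at room temperature.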
% is scaled to controls: 0 for no effect and ±100 for the full control effect.

Sequence of Luciferin 4-monooxygenase (Photinus pyralis) (P08659 whole entry, looked up): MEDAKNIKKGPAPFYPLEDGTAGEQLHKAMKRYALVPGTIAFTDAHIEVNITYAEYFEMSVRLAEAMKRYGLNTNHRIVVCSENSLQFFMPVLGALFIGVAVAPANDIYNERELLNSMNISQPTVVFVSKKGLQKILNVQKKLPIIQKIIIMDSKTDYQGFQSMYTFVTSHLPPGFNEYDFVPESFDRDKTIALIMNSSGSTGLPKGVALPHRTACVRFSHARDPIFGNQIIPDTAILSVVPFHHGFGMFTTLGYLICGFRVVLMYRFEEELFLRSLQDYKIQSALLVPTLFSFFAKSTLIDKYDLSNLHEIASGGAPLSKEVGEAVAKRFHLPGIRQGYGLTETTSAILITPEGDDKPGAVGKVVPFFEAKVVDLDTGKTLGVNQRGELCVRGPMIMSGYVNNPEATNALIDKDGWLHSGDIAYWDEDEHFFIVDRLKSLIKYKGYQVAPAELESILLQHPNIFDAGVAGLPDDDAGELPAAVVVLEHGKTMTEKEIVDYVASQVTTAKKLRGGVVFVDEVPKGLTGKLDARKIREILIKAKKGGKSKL
Sequence of Nuclear receptor subfamily 1 group I member 3 (Homo sapiens) (Q14994 whole entry, looked up): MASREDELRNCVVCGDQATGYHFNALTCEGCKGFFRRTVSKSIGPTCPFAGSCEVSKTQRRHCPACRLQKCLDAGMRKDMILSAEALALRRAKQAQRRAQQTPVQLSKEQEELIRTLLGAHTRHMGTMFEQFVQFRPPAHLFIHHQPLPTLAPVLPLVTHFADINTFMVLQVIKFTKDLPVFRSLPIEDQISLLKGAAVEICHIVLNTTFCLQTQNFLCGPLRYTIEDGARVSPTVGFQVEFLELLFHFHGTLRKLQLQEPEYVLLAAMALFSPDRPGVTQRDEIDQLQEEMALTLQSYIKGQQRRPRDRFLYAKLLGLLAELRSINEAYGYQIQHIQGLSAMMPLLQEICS
Sequence of Thyrotropin receptor (Homo sapiens) (P16473 whole entry, looked up): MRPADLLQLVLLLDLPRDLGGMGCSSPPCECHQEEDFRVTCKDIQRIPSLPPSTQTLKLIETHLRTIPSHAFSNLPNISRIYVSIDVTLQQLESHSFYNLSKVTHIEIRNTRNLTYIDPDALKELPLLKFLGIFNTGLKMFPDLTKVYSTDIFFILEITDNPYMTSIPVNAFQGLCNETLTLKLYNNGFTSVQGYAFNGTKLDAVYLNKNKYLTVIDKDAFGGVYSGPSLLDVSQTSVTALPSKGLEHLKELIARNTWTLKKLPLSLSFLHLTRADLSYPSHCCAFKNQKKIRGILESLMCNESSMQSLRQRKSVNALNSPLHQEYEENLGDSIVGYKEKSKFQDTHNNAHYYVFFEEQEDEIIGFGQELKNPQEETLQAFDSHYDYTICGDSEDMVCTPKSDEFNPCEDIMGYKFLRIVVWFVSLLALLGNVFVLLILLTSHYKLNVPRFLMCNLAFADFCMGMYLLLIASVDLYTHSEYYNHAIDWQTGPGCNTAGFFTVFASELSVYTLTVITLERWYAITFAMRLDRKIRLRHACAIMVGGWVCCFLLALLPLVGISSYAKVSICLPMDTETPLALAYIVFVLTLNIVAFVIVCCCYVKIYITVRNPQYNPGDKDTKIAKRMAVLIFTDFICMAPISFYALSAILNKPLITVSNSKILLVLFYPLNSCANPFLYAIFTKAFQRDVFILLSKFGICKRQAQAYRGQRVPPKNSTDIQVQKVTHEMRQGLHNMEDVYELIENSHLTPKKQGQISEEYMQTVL

As for `CCc1cccc(C)c1N(C(=O)CS(=O)(=O)O)C(C)COC` (stereo not given), the Potency entry in [1], in test [2], in [3], in test [4], in test [5] and in test [6] was “inactive” throughout. Further, the Potency result in test [7], in test [8], in test [9], in test [10] and in [11] was “inactive” in each case.
As to `CCOC(=O)[C@H](C)O`, the Potency result in test [1], in test [2], in test [3], in test [4], in [5] and in test [6] was “inactive” throughout. The Potency entry in test [7], in test [9], in test [10] and in test [11] was “inactive” in each case.
For `CCN(CCC#N)c1ccc(N=Nc2ccc([N+](=O)[O-])cc2)cc1`, the Potency entry in [1], in test [2], in test [3], in test [5], in test [7] and in [12] was “inactive” in each case. The Potency result in test [8], in [9], in test [10] and in test [11] was “inactive” in each case. Also, in test [6], the Potency is 13.7 µM (active).
With `CC(c1cc(C(C)(C)C)cc(C(C)(C)C)c1O)c1cc(C(C)(C)C)cc(C(C)(C)C)c1O`, the Potency entry in test [1], in [2], in test [3], in [4], in [7] and in test [12] was “inactive” each time. For the same molecule, the Potency entry in test [13], in test [8], in test [9] and in test [11] was “inactive” each time.
`C=C(C)CCO`: the Potency result in [1], in test [2], in [3], in test [4], in test [7] and in [8] was “inactive” throughout. Moreover, the Potency entry in test [9], in test [10] and in [11] was “inactive” each time.
For the molecule `C=C1CC[C@H]2O[C@]2(C)CC[C@@H]2[C@@H]1CC2(C)C`, the Potency result in test [1], in test [2], in [3], in [5], in [6] and in [7] was “inactive” throughout. In addition, the Potency result in [12], in [13], in test [8], in [9], in test [10] and in [11] was “inactive” each time.
With `O=C(O)CN(CCCN(CC(=O)O)CC(=O)O)CC(=O)O`, the results for the viability change, negative = cytotoxic in test [1], in test [3] and in test [7] were 11.6% [at 19 µM], -21.6% [at 19 µM] and -3.45% [at 19 µM], respectively. Further, the activity change, negative = inhibition in [2] was 0.284% [at 23.6 µM]. In addition, the activity, negative = inhibition in [5] was -21.7% [at 19 µM]. Moreover, the activation in test [6] was -1.05% [at 19 µM]; in test [8], -0.184% [at 19 µM]; in [11], 1.13% [at 15.8 µM]. In addition, the activity change, negative = cytotoxicity in test [9] is -18% [at 15.8 µM]. Besides, the activation (H2AX phosphorylation) in test [10] was 1.1% [at 31.6 µM].
`Cc1ccc(C=O)cc1`: the Potency result in test [1], in test [2], in test [3], in test [4], in test [7] and in [8] was “inactive” in each case. The Potency result in test [9], in [10] and in test [11] was “inactive” in each case.
Turning to `[Cl][Eu]([Cl])[Cl]`, the Potency entry in [1], in test [3], in [4], in test [7], in test [9] and in test [11] was “inactive” each time. In addition, in test [2], the Potency is 31.7 µM (active).
For the molecule `C=CC(=O)OCCOC1C2CCC1C1CC=CC12` (stereo not given), the viability change, negative = cytotoxic in [1] is -4.69% [at 19 µM]; in [3] it was -2.57% [at 19 µM]; in [7] it was -0.314% [at 19 µM]. The activity change, negative = inhibition in test [2] is -9.04% [at 23.6 µM]. For the same molecule, the values for the activity change, negative = cytotoxicity in test [4] and in test [9] were -0.771% [at 19 µM] and 4.59% [at 15.8 µM], respectively. For the same molecule, the activation in test [8] is -1.28% [at 19 µM]; in test [11] it was 0.329% [at 15.8 µM]. In addition, in test [10], the activation (H2AX phosphorylation) was -0.772% [at 31.6 µM].
As to `SC1CCCCC1`, the Potency result in test [1], in test [2], in test [3], in test [5], in [6] and in test [12] was “inactive” each time. The Potency result in test [13], in test [8], in test [9], in test [10] and in [11] was “inactive” in each case.
Consider `CCC(=O)OC/C=C(\C)CCC=C(C)C`, for which the Potency result in [1], in test [2], in test [3], in test [4], in [8] and in test [9] was “inactive” in each case. The Potency result in test [10] and in test [11] was “inactive” in each case.
Consider `NC(=O)c1ccccc1Cl`, for which the Potency entry in [1], in test [2], in test [3], in [5], in test [6] and in test [7] was “inactive” in each case. The Potency entry in test [13], in test [9], in test [10] and in test [11] was “inactive” in each case.
For the molecule `C1=CCCC1`, the Potency result in test [1], in test [2], in test [3], in test [4], in test [7] and in test [8] was “inactive” in each case. The Potency entry in test [9], in test [10] and in test [11] was “inactive” throughout.
As to `C=CC(C)(C)O`, the Potency entry in [1], in test [2], in [3], in test [5], in test [6] and in test [7] was “inactive” in each case. Also, the Potency entry in test [9], in [10] and in [11] was “inactive” each time.
In the case of `Nc1c(Br)cc([N+](=O)[O-])cc1Br`, the Potency result in test [1], in test [2], in [3], in test [5], in test [6] and in test [13] was “inactive” in each case. Also, the Potency result in test [9], in [10] and in [11] was “inactive” in each case. The Potency in test [12] is 54.5 µM (active).
Regarding `O=C(Nc1ccccc1)c1cc(Cl)ccc1O`, the results for the Potency in test [1], in test [2] and in [3] were 15.4 µM (active), 3.99 µM (active) and 24.3 µM (active), respectively. The Potency result in test [13], in test [8], in [9] and in test [10] was “inactive” throughout.
Regarding `COc1cc(OC)nc(NC(=O)NS(=O)(=O)Nc2ccccc2C(=O)N(C)C)n1`, the Potency result in test [1], in test [2], in [3], in [5], in [6] and in test [7] was “inactive” in each case. For the same molecule, the Potency entry in test [12], in test [13], in test [8], in test [9], in test [10] and in [11] was “inactive” throughout.
As to `CN(C/C=C/c1ccccc1)Cc1cccc2ccccc12`, the Potency entry in test [1], in test [2], in [3], in test [8] and in test [9] was “inactive” in each case. Besides, in [10], the Potency is 55.2 µM (active).
As to `CSc1ccc(O)cc1C`, the Potency entry in [1], in test [2], in test [3], in [5], in test [7] and in test [12] was “inactive” in each case. Besides, the Potency result in test [13] is “inactive”. The Potency in [10] is 113 µM (active).
With `C=C(C)C1CCC(C)CC1O` (stereo not given), the Potency result in test [1], in [2], in test [3], in test [4], in test [7] and in test [8] was “inactive” in each case. The Potency entry in test [9], in test [10] and in test [11] was “inactive” throughout.
On to `CN1CCN(C)CC1`, for which the Potency entry in test [1], in [2], in test [3], in [4], in test [8] and in [9] was “inactive” throughout. Besides, the Potency entry in test [10] and in test [11] was “inactive” each time.
